What was measured:
Format in all cases: functional
[1] = target: Solute carrier family 2, facilitated glucose transporter member 1 (Homo sapiens) (UniProt P11166); test: ST_JUDE_LEISH: Cytotoxicity at 2uM final concentration against transgenic Leishmania Mexicana promastigotes LmGLUT1 that are glucose transport deficient and complemented with the human glucose transporter GLUT1. Activity is measured by DNA content using SYBR green in vitro
[2] = target: Hexose transporter 1 (Plasmodium falciparum) (UniProt O97467); test: ST_JUDE_LEISH: Cytotoxicity at 2uM final concentration against transgenic Leishmania Mexicana promastigotes LmPfHT that are glucose transport deficient and complemented with the Plasmodium falciparum hexose transporter. Activity is measured by DNA content using SYBR green in vitro
[3] = target: Glucose transporter (Leishmania mexicana) (UniProt O61059); test: ST_JUDE_LEISH: Cytotoxicity at 2uM final concentration against transgenic Leishmania Mexicana promastigotes LmGT2 that are glucose transport deficient and complemented with the L. Mexicana glucose transporter 2. Activity is measured by DNA content using SYBR green in vitro

Chain of Solute carrier family 2, facilitated glucose transporter member 1 (Homo sapiens) (P11166 whole entry): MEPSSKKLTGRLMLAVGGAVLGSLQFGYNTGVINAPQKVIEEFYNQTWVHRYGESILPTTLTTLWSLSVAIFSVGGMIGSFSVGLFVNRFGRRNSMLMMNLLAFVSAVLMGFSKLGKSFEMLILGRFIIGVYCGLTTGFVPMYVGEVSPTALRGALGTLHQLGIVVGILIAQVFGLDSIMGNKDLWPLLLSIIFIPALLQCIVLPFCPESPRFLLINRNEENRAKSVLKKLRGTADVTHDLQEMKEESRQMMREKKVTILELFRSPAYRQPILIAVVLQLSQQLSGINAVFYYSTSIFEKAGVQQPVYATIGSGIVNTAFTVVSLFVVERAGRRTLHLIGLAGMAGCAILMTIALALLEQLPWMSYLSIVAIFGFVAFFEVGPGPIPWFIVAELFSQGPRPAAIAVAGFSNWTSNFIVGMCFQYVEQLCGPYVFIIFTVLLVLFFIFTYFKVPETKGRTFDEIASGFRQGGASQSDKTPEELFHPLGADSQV

Row | SMILES | inhibition [1] [%] | inhibition [2] [%] | inhibition [3] [%]
1 | Cn1cncc1-c1cc2c(Nc3ccc(OCc4ccccc4)cc3)ncnc2cn1 | 4.63 | 5.99 | 1.66
2 | CCNc1cc(C)nc(Nc2ccc(NS(=O)(=O)c3ccccc3)cc2)n1 | 17.8 | 11 | 5.64
3 | Cc1cc(N[C@@H](CC(C)C)C(=O)NCCc2ccccc2)nc(NCc2ccccc2C)n1 | 2.23 | 4.73 | -0.21
4 | COc1cccc(-c2cnc(N)c(-c3nc4ccc(F)cc4[nH]3)c2)c1 | 5.87 | 7.53 | 4.49
5 | O=C(Nc1ccccc1O)C1CCN(c2ncnc3cc(-c4ccc(F)cc4)sc23)CC1 | 1.73 | 2.48 | -2.46
6 | CCN(CC)S(=O)(=O)c1ccc(Cl)c(C(=O)Nc2ccc3nc(C)sc3c2)c1 | -2.24 | -0.92 | -1.58
7 | NC(=O)c1cccc(-n2ccc3cc(CNC4Cc5ccccc5C4)ccc32)c1 | 21.9 | 26.2 | 8.72
8 | C=CCN1C(=O)CN(S(=O)(=O)c2ccc(-n3nc(C)cc3C)cc2)C1=S | 3.32 | 3.89 | 2.49
9 | O=C(Nc1ccc2[nH]c(-c3ccc4nc(NC(=O)C5CCCCC5)sc4c3)nc2c1)C1CCCCC1 | 0.5 | -0.34 | -1.71
10 | Cc1occc1C(=O)Nc1nc(-c2ccccn2)nc2ccsc12 | 78.6 | 73.2 | 70
11 | Cc1[nH]c(C)c(-c2ccc(-c3ccc(Cl)cc3)nc2)c(=O)c1Br | -0.04 | -0.24 | -1.28
12 | Cc1ccccc1C1CCN(C2CCC(NC(=O)/C=C/c3c(F)ccc(F)c3F)CC2)CC1 (stereo not drawn) | 2.52 | 2.75 | 2.13
13 | CCCCCCN1CCC(NCc2ccc(C(F)(F)F)cc2)CC1 | 2.05 | 1.54 | 5.77
14 | CN(CCN)Cc1ccc(-c2ccc(-c3nc4cc(F)ccc4[nH]3)s2)cc1 | -0.54 | 0.42 | -1.71
15 | CCc1c[nH]c2c(N(c3ccccc3)S(C)(=O)=O)cc(C(=O)N[C@@H](Cc3ccccc3)[C@H](O)CNCc3cccc(C(F)(F)F)c3)cc12 | 1.52 | 1.54 | -2.38
16 | CCOc1ccc(C=CC(=O)Nc2ccc3nc(N4CCN(C)CC4)cc(C)c3c2)cc1OC | 3 | 3.77 | 1.18
17 | COc1ccc2c(NN=Cc3ccc(N(C)C)cc3)ccnc2c1 | 10.8 | 10.8 | 8.44
18 | N#Cc1ccc(CNCCCCCCNCc2ccc(C#N)c3ccccc23)c2ccccc12 | 2.15 | 1.12 | 2.53
19 | CN(C)c1ccc(CN2CCC(CNC(=O)c3cc(-c4ccccc4F)cs3)C2)cc1 (stereo not drawn) | 1.96 | 1.98 | 2.12
20 | O=C(Nc1ccc2c(c1)CCNCC2)c1ccc(-c2ccc(Cl)cc2)cc1 | 58.3 | 104 | 109
21 | Cc1ccc(Nc2c3ccccc3nc3ccc(C)cc23)cc1 | 4.86 | 7.1 | 2.9

— ChEMBL document CHEMBL3433997, “St. Jude Leishmania screening dataset” (2016)
